Measurements from PubChem BioAssay AID720517 (National Center for Advancing Translational Sciences (NCATS), 2013).
Results filed as inconclusive are left out. The source made the active and inactive calls. Calls come from the whole dose curve; as a rule, active = well fitted activation curve with a large enough effect; inconclusive = small, poorly fitted or top-dose-only effect; inactive = flat fitted curve, though single readings scatter.

Assay: qHTS for Inhibitors of Cell Surface uPA Generation: FP59 Counterscreen for Cherry-picked Compounds; for activity (protection from FP59): 0% is about no effect
Settings: FP59 anthrax toxin cytotoxicity counterscreen, cells; series mostly up to 115 µM; activity (protection from FP59): at the top concentration
Potency is the fitted concentration of half-maximal effect.

| SMILES | activity (protection from FP59) | Potency |
| --- | --- | --- |
| Cc1ccc(C)c(-c2ccc(=O)n(Cc3c(F)cccc3Cl)n2)c1 | 8.52% (inactive) | – |
| Cc1cc(C)c(S(=O)(=O)N2CCCOC2CNC(=O)C(=O)NCc2cccs2)c(C)c1 (stereo not drawn) | -1.06% (inactive) | – |
| CN(C)S(=O)(=O)c1cccc(C(=O)OCC(=O)NCc2ccc3c(c2)OCO3)c1 | -1.44% (inactive) | – |
| O=C(NNC(=O)c1ccc2ccccc2c1)Nc1ccc(F)cc1 | -1.26% (inactive) | – |
| N/C(=N/OC(=O)c1ccccc1F)c1nonc1N | -1.47% (inactive) | – |
| Cc1nc(SCc2nc3ccccc3[nH]2)c2oc3cc([N+](=O)[O-])ccc3c2n1 | -0.853% (inactive) | – |
| Cc1ccc(NC(=O)c2ccc(=O)[nH]n2)cc1S(=O)(=O)Nc1ccccc1Cl | -1.47% (inactive) | – |
| Cc1nc(N2CCN(c3ccc(Cl)cc3)CC2)[nH]c(=O)c1C | -0.777% (inactive) | – |
| COC(=O)[C@@]1(Cc2ccc(F)cc2)[C@H]2c3cc(C(=O)N(C)C)n(Cc4c(CO)[nH]cc(C)c4=O)c3C[C@H]2CN1C(=O)c1ccccc1 | -1.32% (inactive) | – |
| COCCn1nnnc1C(C(C)C)N1CCCC(C)C1 (stereo not drawn) | -1.3% (inactive) | – |
| COc1cc(F)ccc1S(=O)(=O)n1c(C)nc2ccccc21 | -1.07% (inactive) | – |
| N#C/C(N=Nc1ccccc1O)=N\Nc1ccccc1O | 11.3% (inactive) | – |
| CCOCCCn1c(SCC(=O)Nc2cc(OC)ccc2OC)nc2ccccc2c1=O | 9.94% (inactive) | – |
| NC(=O)c1cc2c3ccccc3ccn2c1-c1ccccc1 | -1.18% (inactive) | – |
| CN(CC(=O)N(C)CC(=O)Nc1c(Cl)cccc1Cl)Cc1ccccc1F | -1.27% (inactive) | – |
| CN(CCC#N)C(=S)Nc1ccc(Oc2ccccc2)cc1 | -1.09% (inactive) | – |
| CCOc1ccc(/C=N/NC(=S)Nc2c(C)cccc2C)cc1 | -1.17% (inactive) | – |
| CCN(CC)CC(=O)Nc1sc2c(c1C(=O)c1ccccc1OC)CCC2 | – | 16.5 µM (active) |
